About 83,000 compounds went through this panel and 20% of them were active in at least one assay; those are over-represented in the sample as a whole.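 Cells were grown in 96-well plates and exposed to the test compound at a single concentration for 48 hours; results are reported as percent growth, with values below 10 considered active.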 Values without a mark were called inactive. Activity calls are given as the source filed them.
Experiments:
Test in all cases: NCI-60 one-dose screen, 48 h (100 = growth as untreated, 0 = no growth, -100 = all killed)
Conditions in all cases: 10 µM unless noted
[1] = system: DU-145 prostate
[2] = system: K-562 leukemia
[3] = system: MALME-3M melanoma
[4] = system: MDA-MB-231 breast
[5] = system: RXF 393 renal
[6] = system: SF-268 CNS
[7] = system: SF-295 CNS
[8] = system: SF-539 CNS
[9] = system: UACC-257 melanoma
[10] = system: M14 melanoma

Row | SMILES | growth [1] | growth [2] | growth [3] | growth [4] | growth [5] | growth [6] | growth [7] | growth [8] | growth [9] | growth [10]
1 | COc1cc(/C=C/c2cc(/C=C/c3ccc(O)c(OC)c3)n(C(=O)Nc3ccc(C)cc3C)n2)ccc1O | -26.6% (active) | -7.18% (active) | -21.7% (active) | 10.2% | -67.3% (active) | 3.8% (active) | -51% (active) | -19.6% (active) | -21.4% (active) | -38.1% (active)
2 | C=C(C)[C@@H]1CCC[C@]2(C(=O)OC)CC[C@]3(C)[C@@H](CC[C@@H]4[C@@]5(C)CCCNC(C)(C)[C@@H]5CC[C@]43C)[C@@H]12 | 105% | 55.4% | 79.6% | 85.5% | 90.9% | 93.4% | 104% | 98.7% | 98.9% | 97%
3 | CC(C)c1nc(N(C)S(C)(=O)=O)nc(-c2ccc(F)cc2)c1/C=C/C(=O)C[C@@H](O)CC(=O)O | 102% | 90.9% | 109% | 110% | 124% | 98.5% | 103% | 104% | 95.6% | 102%
4 | COc1cc2ncnc(Nc3ccc(S(=O)(=O)Nc4cc(C)on4)cc3)c2cc1OCCCN1CCOCC1 | 108% | 102% | 95.3% | 105% | 102% | 98.1% | 97.7% | 99.4% | 99.8% | 105%
5 | C=CCn1c(SCC(=O)Nc2ccc(C(=O)/C=C/c3cc(OC)c(OC)c(OC)c3)cc2)nnc1-c1cc(-c2ccc(S(N)(=O)=O)cc2)nc2ccccc12 | 105% | 48.2% | 97.1% | 83.1% | 64.6% | 94.6% | 99% | 86.6% | 96.1% | 95.6%
6 | CC1=C([Se]CC(OC(=O)[C@@H](CO)NC(=O)OC(C)(C)C)C(=O)NCCCCCC(=O)OCc2ccccc2)C(=O)c2ccccc2C1=O (stereo not given in full) | -54.6% (active) | -4.48% (active) | -68.1% (active) | -54.4% (active) | -99.4% (active) | -2.71% (active) | -38.4% (active) | -92.6% (active) | -94% (active) | -95% (active)
7 | O=C(O)/C=C\C(=O)Nc1ccc2c(c1)Cc1cc(F)ccc1-2 | 111% | 104% | 98.9% | 112% | 114% | 96% | 96.4% | 94.9% | 115% | 96.4%
8 | COc1cc(OC)cc(C(=O)Nc2cnc(Nc3ccc(N4CCOCC4)nc3)nc2Oc2ccc(C(F)(F)F)cc2)c1 | 78.8% | 97% | 57.2% | 44% | 76.5% | 78.7% | 77% | 34% | 16.7% | 93.1%
9 | N=C(N)c1ccc(-c2ccc(-c3ccc(Cl)cc3Cl)s2)nc1 | 28.7% | -1.71% (active) | 100% | 74.3% | 79.8% | 89.8% | 58.4% | 83.5% | 101% | 74.7%
10 | CCCc1cc(CCC)n2nc(N)nc2n1 | 117% | 121% | 116% | 125% | 102% | 110% | 96.4% | 112% | 118% | 111%
11 | C/C(=N\NC(=O)c1ccc(C(C)(C)C)cc1)c1ccc(O)cc1O | 29.3% | 12.9% | 28.4% | 37.4% | -9.15% (active) | 27.6% | 16.2% | 14.7% | 8.32% (active) | 23%

From PubChem BioAssay (NCI)
